Source: PubChem
BAZ2B block: qHTS Assay for Inhibitors of BAZ2B; Bromodomain adjacent to zinc finger domain protein 2B (Homo sapiens), Q9UIF8; AlphaScreen BAZ2B-H3K14Ac peptide displacement; Potency, µM (doses to about 114 µM), inactives show at the highest dose activity change, negative = inhibition, actives largely listed as inhibitors; 360,000 compounds, 4.4% hits; note: % is set by controls: 0 for no effect and ±100 for the full control effect; nearly all actives have a fitted effect of over 60% in size
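AlphaScreen luminescence quantifies BAZ2B engagement of H3K14Ac peptide; the protein and biotinylated peptide are both at 50 nM final, buffer PBS pH 7.4 with 0.01% Tween-20, all steps at room temperature.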
G9a block: qHTS Assay for Inhibitors of Histone Lysine Methyltransferase G9a; AID 504332, 2011; 350,000 compounds, 8.8% hits; G9a H3K9 monomethylation, AlphaScreen, 2 h; Histone-lysine N-methyltransferase EHMT2 (Homo sapiens), Q96KQ7; Potency, µM (doses to about 102 µM), for the others: at the top dose activity, negative = inhibition, usual class: inhibitors; note: % is set by controls: 0 for no effect and ±100 for the full control effect; nearly all actives have a fitted effect of over 75% in size
Target sequence (Q96KQ7 913-1193 limits assumed): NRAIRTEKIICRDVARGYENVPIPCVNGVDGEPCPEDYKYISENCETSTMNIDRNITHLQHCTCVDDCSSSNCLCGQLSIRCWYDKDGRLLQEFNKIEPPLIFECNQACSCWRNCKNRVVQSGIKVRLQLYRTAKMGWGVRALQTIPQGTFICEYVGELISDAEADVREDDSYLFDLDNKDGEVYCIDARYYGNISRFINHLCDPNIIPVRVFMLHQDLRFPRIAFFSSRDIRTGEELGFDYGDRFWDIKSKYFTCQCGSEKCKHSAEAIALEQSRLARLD
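Readings reflect AlphaScreen signal from monomethyl-H3K9 antibody detection. HMT at 20 nM; substrate b-H3K9 500 nM; cofactor SAM 20 uM; 2 h RT reaction; compounds tested as titrations in qHTS with 15 min preincubation.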
Sfp PPTase inh: qHTS Assay for Inhibitors of Bacillus subtilis Sfp phosphopantetheinyl transferase (PPTase) | Biochemical Sfp PPTase activity, qHTS | Potency, µM, without a hit: largest response in the series, negative = inhibition, most hits filed as inhibitors | 310,000 compounds, 3.5% hits | AID 1490, 2009;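 note: the enzyme is Sfp with the accession as filed and its product quenches rhodamine fluorescence; 0% = enzyme reaction without inhibitor and -100% = no enzyme wells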
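Buffer: 50 mM Hepes-Na pH 7.6, 10 mM MgCl2, 0.01% Nonidet P-40, 0.01% BSA. Enzyme 15 nM, pre-exposed to compound 15 min; substrates then added and fluorescence change tracked over 30 min.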
JMJD2A Tudor: qHTS Assay for Inhibitors of JMJD2A-Tudor Domain. 390,000 compounds, 4.4% hits. Potency, µM (series often up to 114 µM), for the others: at the highest dose activity change, negative = inhibition, hits mostly inhibitors. Lysine-specific demethylase 4A (Homo sapiens), O75164. AlphaScreen JMJD2A-Tudor / H3K4me3 peptide binding; note: % is set by controls: 0 for no effect and ±100 for the full control effect; nearly all actives have a fitted effect of over 50% in size
HP1b binding inh: HTS for Inhibitors of HP1-beta Chromodomain Interactions with Methylated Histone Tails; Chromobox protein homolog 1 (Homo sapiens), P83916; Potency, µM (series often up to 114 µM), for inactives: top-dose activity change, negative = inhibition, actives largely listed as inhibitors; AlphaScreen HP1-beta / biotin-H3K9me3 peptide binding; 390,000 compounds, 0.56% hits; AID 540317, 2011; note: nearly all actives have a fitted effect of over 70% in size
Target sequence (P83916 whole entry, looked up): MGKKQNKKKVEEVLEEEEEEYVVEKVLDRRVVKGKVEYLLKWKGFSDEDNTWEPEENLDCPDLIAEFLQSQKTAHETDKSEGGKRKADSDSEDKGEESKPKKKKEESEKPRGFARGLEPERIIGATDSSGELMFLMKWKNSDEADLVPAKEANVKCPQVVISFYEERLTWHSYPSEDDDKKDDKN
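Compound inhibition of the preformed complex between 50 nM HP1-beta and 50 nM biotinylated H3K9me3 peptide was read by AlphaScreen. Buffer was PBS pH 7.4 with 0.01% Tween-20. Incubations ran 30 min at room temperature, with 10 ug/mL donor/acceptor beads.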
Starred values were filed as active, the others as inactive; ? = inconclusive; nt = not tested or not shown; ! = a repeat was not active; [ ] = remark or other dose. Shown are actives, neighbours in structure and some others; about 12% of the full set was active somewhere. Calls come from the whole dose curve; as a rule, active = well fitted curve in the direction sought with a large enough effect; inconclusive = small, poorly fitted or top-dose-only effect, or another doubt; inactive = no such curve, though single readings can be large; an effect the other way counts as inactive or inconclusive. Potency is the fitted concentration of half-maximal effect.

SMILES	BAZ2B block	G9a block	Sfp PPTase inh	JMJD2A Tudor	HP1b binding inh
Nn1c(Cc2cccc3ccccc23)nnc1SCc1ccccc1	1%	-7%[59 µM]	-12%	-10%	32%
Cc1ccc(NC(=O)C(Cc2ccccc2)NS(=O)(=O)c2cccs2)cc1Cl (stereo not given)	1%	6%[59 µM]	nt	-4%	31%
O=C(CCc1ccc(S(=O)(=O)N2CCOCC2)cc1)N/N=C/c1ccc(O)c(O)c1O	?	7.9µM*	22µM*	79µM*	?
Cc1ccc(NC(=S)Nc2cccc3ccccc23)cc1	?	nt	-27%	-27%	-7%
O=C(NCc1ccco1)c1ccccc1Br	12%	9%[12.7 µM]	17%	50µM*	-23%
COCC(=O)N1CCC2(CC1)CN(Cc1ccccc1OC)C2	nt	-15%[12.7 µM]	13%	nt	nt
Cc1ccc(C2C=C(c3ccccc3)Nc3nc(N4C(=O)CCC4=O)nn32)cc1 (stereo not given)	50µM*	?	-19%	79µM*	13%
Cc1ccc(/C=C/C2=C[C@]3(C)C[C@]2(C)[C@H](c2ccc(C)cc2)CC3=O)cc1	nt	nt	5%	nt	nt
Cc1ccc(C)n1-c1cccc(S(=O)(=O)N2CCOCC2)c1	-30%	20%[59 µM]	16%	-14%	26%
CCOC(=O)N1CCC(NC(=O)c2sc3nc4n(c(=O)c3c2C)CCCC4)CC1	-5%	24%[12.7 µM]	19%	-9%	34%
Cc1cccn2c(=S)[nH]nc12	nt	nt	nt	2.8µM*	71µM*
CCOC(=O)c1cc(-c2ccccc2)n(CCC(=O)Nc2ccc(Cl)c(C(F)(F)F)c2)c1C	1%	-5%[59 µM]	nt	-23%	46%
Cc1cccc(OCC(=O)N/N=C/C=C/c2ccco2)c1	?	8.9µM*	?	-35%	-1%
Cc1ccc(NC(=O)CSc2nc(-c3ccccc3Cl)nc3cc(=O)[nH]n23)c(C)c1	89µM*	-8%[59 µM]	nt	-13%	3%
O=c1[nH]c(CSc2nnc(-c3ccncc3)n2Cc2ccco2)nc2ccccc12	-3%	18%	5%	-1%	25%
c1ccc(-c2cc(-c3ccncc3)nc3ccc4ccccc4c23)cc1	6%	29%[59 µM]	56µM*	-5%	43%
Cc1ccc(S(=O)(=O)C(CNC(=O)c2ccc(F)c(F)c2)c2ccco2)cc1 (stereo not given)	-5%	7%[59 µM]	nt	-18%	3%
C[C@@](N)(C(=O)O)c1ccc(C(=O)O)cc1	nt	27%[59 µM]	50µM*!	nt	nt
CCOc1ccc(NC2=NCC(=O)N2CCc2ccccc2)cc1	79µM*	?	-1%	-6%	23%
Cc1ccc(N/C=C(\C#N)c2ccc(OCCCF)cc2)cc1	?	45µM*	26%	-16%	6%
CCC(=O)Nc1ccc(C2=Nn3c(nnc3C(C)C)SC2)cc1	2%	14µM*	?	-1%	-12%
CCn1c(SCC(=O)c2ccc(OC)cc2)nnc1C(C)NC(=O)c1ccc(OC)cc1 (stereo not given)	-6%	45µM*	-29%	-15%	25%
CN(C)c1ncc2nc(-c3ccccc3)c(=O)n(C3CC3)c2n1	nt	6%[12.7 µM]	-20%	nt	nt
O=C(NC(=S)N1CCN(c2ccc(F)cc2)CC1)c1cccs1	?	50µM*	2%	-32%	13%
CCOc1ccccc1CNC(=O)CCCn1c(=O)c2cccn2c2ccc(F)cc21	0%	-4%[59 µM]	nt	-6%	22%
O=C(NC(=S)Nc1ccc([N+](=O)[O-])cc1O)C1CCCCC1	-12%	-13%[12.7 µM]	1%	-33%	3%
C[C@H]1C(=O)N(S(=O)(=O)c2ccc([N+](=O)[O-])cc2)[C@H]1c1ccc(F)cc1	nt	nt	30%	-8%	29%
O=C(COC(=O)COc1ccccc1)NCc1ccco1	6%	-7%[0.501 µM]	nt	-2%	25%
Cc1ccc2cccc(NC(=O)c3ccc(-c4ccc(Br)cc4)o3)c2n1	-14%	-8%[59 µM]	nt	-10%	24%
CCCC(=O)NC1=C(Cl)C(=O)c2ccccc2C1=O	nt	nt	nt	1.8µM*	7.1µM*
